# According to PubChem BioAssay (NCATS):
# Results filed as inconclusive are left out. Where a call stands in place of a potency, no number is given. Activity calls are given as the source filed them. Calls come from the whole dose curve; as a rule, active = well fitted curve in the direction sought with a large enough effect; inconclusive = small, poorly fitted or top-dose-only effect, or another doubt; inactive = no such curve, though single readings can be large; an effect the other way counts as inactive or inconclusive.
# Tests used:
# [1] = target: Aldehyde dehydrogenase, mitochondrial (Homo sapiens) (UniProt P05091); test: qHTS for Inhibitors of the Aldehyde Dehydrogenase Family (ALDH2) Primary screen (AID 2061308); note: nearly all actives have a fitted effect of over 55% in size
# [2] = target: Retinaldehyde dehydrogenase 3 (Homo sapiens) (UniProt P47895); test: qHTS for Inhibitors of the Aldehyde Dehydrogenase Family (ALDH1A3) Primary screen (AID 2061315)
Structure (SMILES),Potency [1],Potency [2]
COc1ccc(C)cc1NC(=O)C(OC(=O)CNC(=O)c1ccccc1)c1ccccc1 (stereo not drawn),inactive,inactive
CCn1cnc2c(Nc3cccc(Cl)c3)nc(C#N)nc21,inactive,inactive
Cc1cc(NC(=O)Nc2nnc(-c3ccncc3)s2)ccc1F,inactive,inactive
CC(C)(NC(=O)Nc1ccccc1Cl)C(=O)N1CCC(C(=O)O)CC1,inactive,inactive
NC(=O)C1CCN(c2nc(-c3ccc(Br)cc3)cs2)CC1,inactive,inactive
CC(=O)Nc1ccc(S(=O)(=O)Nc2nccs2)cc1,inactive,inactive
COc1ccc(C(=O)O)cc1COc1ccc(NC(C)=O)cc1,inactive,inactive
CCC(=O)Nc1ccc(Cl)cc1C(=O)c1ccc[nH]1,inactive,inactive
COc1ccc(S(=O)(=O)Nc2cnccc2C(=O)Nc2nc(-c3ccccc3)cs2)cc1,inactive,inactive
Nc1cc(-c2nc(Nc3ccc(F)c(F)c3)c3ccccc3n2)ccn1,inactive,inactive
COc1cccc(C2C(C#N)=C(NC(=O)NCc3ccccc3)Oc3ccc4ccccc4c32)c1 (stereo not drawn),inactive,inactive
O=C(Nc1cc(F)cc(F)c1)Nc1nnc(-c2ccncc2)s1,inactive,inactive
CCOc1ccc(CCNC(=O)c2cccs2)cc1OCC,inactive,inactive
O=C(Nc1ncc(Cc2ccc(C(F)(F)F)cc2)s1)c1ccc(-c2ccccc2)o1,inactive,inactive
O=C(Cn1nc(C2CC2)ccc1=O)NCCc1ccccc1,inactive,inactive
COc1ccc(C(=O)NCC(=O)OC(C(=O)Nc2cc(C(F)(F)F)ccc2Cl)c2ccccc2)cc1OC (stereo not drawn),inactive,inactive
COc1ccc(C2=Nn3c(nnc3-c3ccc(OC)cc3OC)SC2)c(OC)c1,inactive,inactive
O=c1c2ccc([N+](=O)[O-])cc2nc2sc(Nc3ccc4c(c3)CCC4)nn12,inactive,inactive
c1csc(CCNc2ncnc3ccc(-c4ccc5c(c4)OCO5)cc23)c1,inactive,inactive
Cc1ccc(S(=O)(=O)Nc2ccccc2C(=O)Nc2ncc(-c3ccccc3)s2)cc1,inactive,inactive
Cn1nnnc1Sc1ncnc2scc(-c3ccccc3F)c12,inactive,inactive

Structure (SMILES),Potency [1],Potency [2]
CN(Cc1ccco1)c1ncnc2ccc(-c3cccc(Cl)c3)cc12,inactive,inactive
CN1CCOc2ccc(S(=O)(=O)N3CCN(S(=O)(=O)c4c(F)cccc4F)CC3)cc21,inactive,inactive
O=C(Nc1ccc(Cl)cc1)Nc1nnc(-c2ccncc2)s1,inactive,inactive
Cc1ccc(S(=O)(=O)Nc2cnccc2C(=O)Nc2nc(-c3ccc(Cl)c(Cl)c3)cs2)cc1,inactive,inactive
Cc1ccc(S(=O)(=O)Nc2cnccc2C(=O)Nc2nc(-c3ccc(F)cc3)cs2)cc1,inactive,inactive
O=C(Nc1nc(-c2ccccc2)cs1)c1ccncc1NS(=O)(=O)c1ccc(N2CCCC2=O)cc1,inactive,inactive
O=C(O)c1ccc(CSc2nnc(-c3ccc([S+](=O)([O-])N4CCCC4)cc3)n2-c2ccccc2)cc1,inactive,inactive
CC(=O)Nc1ccc(S(=O)(=O)Nc2ccc(C)c(C)c2)cc1,inactive,inactive
Cc1cccc(Nc2nc(NCCO)nc(N3CCCC3)n2)c1,inactive,inactive
O=C1CN(S(=O)(=O)c2ccc3c(c2)OCCO3)CCN1S(=O)(=O)c1c(F)cccc1F,inactive,inactive
Brc1cnc2nc(SCc3cccnc3)[nH]c2c1,inactive,inactive
c1cncc(CNc2ncnc3ccc(-c4ccc5c(c4)OCCO5)cc23)c1,inactive,inactive
FC(F)(F)c1ccccc1-c1nccc(NCc2ccc(-c3cccnc3)cc2)n1,inactive,inactive
Cc1ccc(NS(=O)(=O)c2ccc(Cl)cc2)cc1C,inactive,inactive
COC(=O)c1ccc2c(c1)/C(=C/c1cc(Br)c(O)c(Br)c1)C(=O)N2,inactive,inactive
O=S(=O)(Cc1ccc(Cl)c(Cl)c1)Nc1nnc(-c2ccncc2)s1,inactive,inactive
COc1ccc(NS(=O)(=O)c2ccc(C)cc2)cc1C(=O)Nc1nc(-c2ccccc2)cs1,inactive,inactive
CC(C)(O)/C=C/C(=O)[C@](C)(O)[C@H]1[C@H](O)C[C@@]2(C)[C@@H]3CC=C4[C@@H](C[C@H](O[C@@H]5O[C@H](CO)[C@@H](O)[C@H](O)[C@H]5O)C(=O)C4(C)C)[C@]3(C)C(=O)C[C@]12C,inactive,inactive
CNc1oc(-c2cccc3ccccc23)nc1C(=O)OC,inactive,inactive
CCn1c(-c2nonc2N)nc2c(C#CCO)ncc(OCCCN)c21,inactive,inactive
COc1ccc(OC)c(C2=Nn3c(nnc3-c3cccc(OC)c3OC)SC2)c1,inactive,inactive

Structure (SMILES),Potency [1],Potency [2]
CCC(CC)C(=O)NCCc1nc2ccccc2n1CCOc1ccc(C)cc1,inactive,inactive
CC1(C)CC[C@]23CO[C@@]4(CCC5[C@@]6(C)CC[C@H](O[C@@H]7OC[C@H](O[C@@H]8O[C@H](CO)[C@@H](O)[C@H](O)[C@H]8O[C@@H]8OC[C@@H](O)[C@H](O)[C@H]8O)[C@H](O)[C@H]7O[C@@H]7O[C@H](CO)[C@@H](O)[C@H](O)[C@H]7O)[C@@](C)(CO)C6CC[C@@]5(C)[C@]4(C)C[C@H]2O)[C@@H]3C1 (stereo partly drawn),inactive,inactive
Cc1ccc(OCCn2c(CCNC(=O)c3cccc(NC(=O)OC(C)(C)C)c3)nc3ccccc32)cc1,inactive,inactive
COc1cnccc1-c1nc(Nc2ccc(F)c(F)c2)c2ccccc2n1,inactive,inactive
O=C(Nc1ccc2ccccc2c1)Nc1nnc(-c2ccncc2)s1,inactive,inactive
Nc1ncnc2c1nc(N)n2[C@@H]1O[C@H](CO)[C@@H](O)[C@H]1O,inactive,inactive
Cc1cccc(-c2ccc3ncnc(NCc4cc(C)cs4)c3c2)c1,inactive,inactive
Cc1cc(C)nc(NC(=S)N2CCN(c3cccc(S(C)(=O)=O)c3)CC2)c1,inactive,inactive
CC(C)(C)c1ccc(C(=O)NCC(=O)OC(C(=O)Nc2cc(C(F)(F)F)ccc2Cl)c2ccccc2)cc1 (stereo not drawn),inactive,inactive
CN(Cc1ccc(-c2ccccc2)cc1)c1nc(-c2ccccc2C(F)(F)F)nc2ccccc12,inactive,inactive
O=C(Cn1cc(CNC(=O)c2ccccc2)nn1)Nc1cc(C(F)(F)F)ccc1Cl,inactive,inactive
COc1ccc(C[C@H](C(=O)O)N2C(=O)c3ccc(C(=O)O)cc3C2=O)cc1,inactive,inactive
O=C1CCCC2=C1C(c1[nH]ncc1Cl)N=C(Nc1cccnc1)N2 (stereo not drawn),inactive,inactive
Fc1ccc(-c2ccc(Nc3nc(-c4ccncc4)nc4ccccc34)cc2F)cc1,inactive,inactive
FC(F)(F)c1ccccc1-c1nc(NCc2ccc(-c3cccnc3)cc2)c2[nH]cnc2n1,inactive,inactive
Cc1ccc(C)c(-c2cc(C(F)(F)F)nn2-c2ccc(S(N)(=O)=O)cc2)c1,inactive,inactive
Cc1noc(C)c1-c1ccc2ncnc(NCc3cc(F)cc(F)c3)c2c1,inactive,inactive
Fc1ccc(Nc2nc(-c3ccnc(N4CCCCC4)c3)nc3ccccc23)cc1F,inactive,inactive
Cn1nnnc1Sc1ncnc2scc(-c3ccccc3C#N)c12,inactive,inactive
C#C[C@]1(O)CC[C@H]2[C@@H]3CCC4=C/C(=N/O)CC[C@@H]4[C@H]3CC[C@@]21CC,inactive,inactive
CC1CC1C(=O)Nc1ccc([S+](=O)([O-])Nc2nccs2)cc1 (stereo not drawn),inactive,inactive

Structure (SMILES),Potency [1],Potency [2]
CN(C)CCNc1ncnc2ccc(-c3ccc4c(c3)OCO4)cc12,inactive,inactive
O=S(=O)(Nc1nc(CN2CCOCC2)nc2sc3c(c12)CCC3)c1ccc2c(c1)OCCO2,inactive,inactive
COc1cc(O)c(C(CC(=O)N2CCC(C)CC2)c2ccc(OC)c(OC)c2)c(OC)c1 (stereo not drawn),inactive,inactive
CC(C)(C)Cc1nnc(NC(=O)CSc2ccccc2)s1,inactive,inactive
Cc1cc(NS(=O)(=O)c2ccc(NC(=O)Cc3ccc(C)c(C)c3)cc2)no1,inactive,inactive
COc1cc(-c2nc(Nc3ccc(F)c(F)c3)c3ccccc3n2)ccn1,inactive,inactive
CC(=O)c1ccc(N2CCN(S(=O)(=O)c3ccc4c(c3)C(=O)OC4)CC2)cc1,inactive,inactive
O=C1C2=C(CN1c1ccccc1)NC(Nc1nc3ccccc3o1)=NC2c1ccccc1Cl (stereo not drawn),inactive,inactive
Cc1ccc(NS(=O)(=O)c2cc3c(cc2-c2cn[nH]c2)NC(=O)CO3)cc1C,inactive,inactive
Cc1ccc(S(=O)(=O)Nc2cccnc2C(=O)Nc2nc(-c3ccccc3)cs2)cc1,inactive,inactive
Cc1ccc(-c2ccc(CNc3nc(-c4ccccc4C(C)C)nc4ccccc34)cc2)cn1,inactive,inactive
O=C(OCC#CCSc1nnc(-c2ccc3ccccc3c2)o1)c1cccs1,inactive,inactive
O=C(Oc1cccnc1)c1cccs1,inactive,inactive
CC(=O)Nc1ccc(NC(=O)c2cnn3c(C)cc(C)nc23)cc1,inactive,inactive
Cc1ccccc1CSc1nc2ncc(Br)cc2[nH]1,inactive,inactive
C=C1C(=O)OC2C1CCC1(C)C(O)CCC(=C)C21 (stereo not drawn),inactive,inactive
Cc1ccc(S(=O)(=O)Nc2ccccc2N2CCCCC2)s1,inactive,inactive
CNc1oc(-c2ccc(Cl)c(Cl)c2)nc1C#N,inactive,inactive
Cc1cccc2oc(NC3=NC(c4[nH]ncc4Cl)C4=C(CCCC4=O)N3)nc12 (stereo not drawn),inactive,inactive
CC(C)N1Cc2ccc(Nc3nn4c(=O)c5ccccc5nc4s3)cc2C1,inactive,inactive
COc1ccc(OC2=NS(=O)(=O)c3ccccc32)cc1,inactive,inactive
